# According to PubChem BioAssay (NCATS):
# Results filed as inconclusive are left out. A number with no mark means an inactive call. Calls of active or inactive are those of the source. The call rests on the fitted dose curve; in most records, active means well fitted inhibition curve with a large enough effect; inconclusive means small, poorly fitted or top-dose-only effect; inactive means flat fitted curve, though single readings scatter.
# What was measured:
# [1] = test system: CRL-7250; experiment: Cytotoxic Profiling of Annotated Libraries Using Quantitative High-Throughput Screening (AID 1296008); settings: Five cell lines viability, CellTiter-Glo ATP luminescence, 48-72 h; max response: active compounds read low
# Method in brief: (§1)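 Compounds were pin-transferred onto cells and incubated 48 or 72 hr at 37 degree Celsius, 95% humidity. CellTiter-Glo was added, plates sat 10 min at room temperature, then ATP-coupled luminescence was imaged as the viability read-out.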
# [2] = test system: HEK293; experiment: as above; settings: Five cell lines viability, CellTiter-Glo ATP luminescence, 48-72 h; max response: active compounds read low
# Method in brief: as §1
# [3] = test system: HaCat; experiment: as above; settings: Five cell lines viability, CellTiter-Glo ATP luminescence, 48-72 h; max response: active compounds read low
# Method in brief: as §1
# [4] = test system: KB-3-1; experiment: as above; settings: Five cell lines viability, CellTiter-Glo ATP luminescence, 48-72 h; max response: active compounds read low
# Method in brief: as §1
# [5] = test system: NIH3T3; experiment: as above; settings: Five cell lines viability, CellTiter-Glo ATP luminescence, 48-72 h; max response: active compounds read low
# Method in brief: as §1
# [6] = test system: MCC-13; experiment: qHTS assay to identify novel small-molecules to repurpose for Merkel cell carcinoma treatment (AID 1296009); settings: MCC and control cell lines, CellTiter-Glo viability, 72 h; series mostly up to 46 µM
# Method in brief: (§2)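 qHTS format: cells treated with library compounds in DMSO across 8 (NPC) or 11 (MIPE) concentrations. Readout after 72 hr at 37 degree celsius was CellTiter-Glo luminescence.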
# [7] = test system: MCC-26; experiment: as above; settings: MCC and control cell lines, CellTiter-Glo viability, 72 h; series mostly up to 46 µM
# Method in brief: as §2
# Further: nearly all actives have a fitted effect of over 60% in size.
# On the % scale 0 is the no-effect control and ±100 the full control effect; potency means the concentration at half of the fitted maximal effect.
smiles,measurement,setting,value
CC(C)(C)[N+]([O-])=Cc1ccc(S(=O)(=O)O)cc1S(=O)(=O)O,max response,[1],1.88%
same,max response,[2],-0.289%
same,max response,[3],-17.9%
same,max response,[4],9.38%
same,max response,[5],0.254%
same,Potency,[6],inactive
same,Potency,[7],inactive
O=C(O)C=Cc1ccc(Cn2ccnc2)cc1,max response,[1],3.43%
same,max response,[2],-2.77%
same,max response,[3],-0.523%
same,outcome,[4],inactive
same,max response,[5],-0.597%
same,Potency,[6],inactive
same,Potency,[7],inactive
C[C@H]1O[C@H](O[C@H]2[C@H](O)[C@@H](O)[C@@H](O[C@H]3[C@H](O)[C@@H](O)C(O)O[C@H]3CO)O[C@H]2CO)[C@H](O)[C@@H](O)[C@H]1N[C@H]1C=C(CO)[C@@H](O)[C@H](O)[C@@H]1O (stereo partly drawn),max response,[1],1.59%
same,Potency,[2],9.35 µM (active)
same,max response,[3],-16.9%
same,max response,[4],4.29%
same,max response,[5],-1.18%
same,Potency,[6],inactive
same,Potency,[7],inactive
CN(C)CC[C@H](c1ccc(Cl)cc1)c1ccccn1,outcome,[1],inactive
same,max response,[2],-15.3%
same,max response,[3],-31.9%
same,max response,[4],-7.57%
same,max response,[5],-0.393%
same,Potency,[6],inactive
same,Potency,[7],inactive
COc1ccc(C(C)=O)c(O)c1,max response,[1],-6.37%
same,max response,[2],0.614%
same,max response,[3],-4.96%
same,max response,[4],4.34%
same,max response,[5],2.86%
same,Potency,[6],inactive
same,Potency,[7],inactive
Cc1onc(-c2ccccc2)c1C(=O)N[C@@H]1C(=O)N2[C@@H](C(=O)O)C(C)(C)S[C@@H]12,max response,[1],-3.26%
same,max response,[2],-0.866%
same,max response,[3],-5.57%
same,max response,[4],3.95%
same,max response,[5],-2.28%
same,Potency,[6],inactive
same,Potency,[7],inactive
C[C@@H](Oc1ccc2[nH]nc(C=Cc3cnn(CCO)c3)c2c1)c1c(Cl)cncc1Cl,Potency,[1],11.8 µM (active)
same,Potency,[2],13.2 µM (active)
same,Potency,[3],3.32 µM (active)
same,Potency,[4],0.418 µM (active)
same,Potency,[5],3.72 µM (active)
same,Potency,[6],26.4 µM (active)
same,Potency,[7],16.6 µM (active)
CCOC(=O)C=C[C@H](C[C@@H]1CCNC1=O)NC(=O)[C@@H](CC(=O)[C@@H](NC(=O)c1cc(C)on1)C(C)C)Cc1ccc(F)cc1,max response,[1],-2.35%
same,max response,[2],-0.69%
same,max response,[3],-7.58%
same,max response,[4],4.76%
same,max response,[5],0.598%
same,Potency,[6],inactive
same,Potency,[7],inactive
COc1ccc2cc([S+]([O-])Cc3ncc(C)c(OC)c3C)nc2c1,outcome,[1],inactive
same,max response,[2],1.45%
same,max response,[3],3.09%
same,outcome,[4],inactive
same,max response,[5],-6.22%
same,Potency,[6],inactive
same,Potency,[7],inactive
COc1cccc2c1C(=O)c1c(O)c3c(c(O)c1C2=O)C[C@@](O)(C(=O)CO)C[C@@H]3O[C@H]1C[C@H](N)[C@@H](O)[C@H](C)O1,Potency,[1],1.18 µM (active)
same,Potency,[2],0.132 µM (active)
same,Potency,[3],0.372 µM (active)
same,Potency,[4],0.743 µM (active)
same,Potency,[5],0.235 µM (active)
same,Potency,[6],5.9 µM (active)
same,Potency,[7],2.35 µM (active)
CC(C)(O)Cn1c(NC(=O)c2ccc(-c3cn[nH]c3)s2)nc2cc(CN3CCOCC3)ccc21,Potency,[1],1.66 µM (active)
same,Potency,[2],0.526 µM (active)
same,Potency,[3],1.32 µM (active)
same,Potency,[4],1.05 µM (active)
same,Potency,[5],2.35 µM (active)
same,Potency,[6],2.96 µM (active)
same,Potency,[7],4.69 µM (active)
C#C[C@]1(O)CC[C@@H]2[C@@H]3CCC4=CC(=O)CC[C@@H]4[C@H]3CC[C@@]21CC,max response,[1],-6.84%
same,max response,[2],-8.15%
same,max response,[3],-5.66%
same,max response,[4],-5.98%
same,max response,[5],-8.04%
same,Potency,[6],inactive
same,Potency,[7],inactive
C=CCNC1=C2C[C@@H](C)C[C@H](OC)[C@@H](O)[C@@H](C)C=C(C)[C@H](OC(N)=O)[C@@H](OC)C=CC=C(C)C(=O)NC(=CC1=O)C2=O,Potency,[1],0.296 µM (active)
same,Potency,[2],0.935 µM (active)
same,Potency,[3],0.59 µM (active)
same,Potency,[4],0.105 µM (active)
same,Potency,[5],0.526 µM (active)
same,Potency,[6],3.72 µM (active)
C[C@H](NC(=O)C(C#N)=Cc1cccc(Br)n1)c1ccccc1,Potency,[1],5.26 µM (active)
same,Potency,[2],4.18 µM (active)
same,Potency,[3],10.5 µM (active)
same,Potency,[4],4.69 µM (active)
same,Potency,[5],9.35 µM (active)
same,Potency,[6],inactive
same,Potency,[7],inactive
Cc1cnc(NC(=O)Nc2cc(Br)c(C)cc2OC[C@@H]2CNCCO2)cn1,max response,[1],-18.7%
same,Potency,[2],1.32 µM (active)
same,max response,[3],1.25%
same,max response,[4],-6.69%
same,Potency,[5],4.18 µM (active)
same,Potency,[6],inactive
same,Potency,[7],inactive
CN(C)c1ccc(C(=O)NCCCCCCC(=O)NO)cc1,Potency,[1],2.64 µM (active)
same,Potency,[2],1.87 µM (active)
same,Potency,[3],4.69 µM (active)
same,Potency,[4],2.35 µM (active)
same,Potency,[5],3.72 µM (active)
same,Potency,[6],4.18 µM (active)
CC(=O)[C@]1(O)Cc2c(O)c3c(c(O)c2[C@@H](O[C@H]2C[C@H](N)[C@@H](O)[C@H](C)O2)C1)C(=O)c1ccccc1C3=O,Potency,[1],1.48 µM (active)
same,Potency,[2],0.132 µM (active)
same,Potency,[3],0.743 µM (active)
same,Potency,[4],0.469 µM (active)
same,Potency,[5],0.264 µM (active)
same,Potency,[6],0.662 µM (active)
same,Potency,[7],1.32 µM (active)
CC(Cc1ccc(O)c(O)c1)(NN)C(=O)O (stereo not drawn),outcome,[1],inactive
same,max response,[2],-17.2%
same,max response,[3],-11%
same,max response,[4],-1.08%
same,max response,[5],-2.89%
same,Potency,[6],inactive
same,Potency,[7],inactive
CC(C)(O)[C@H]1CC[C@@](C)([C@H]2[C@@H](O)C[C@@]3(C)[C@@H]4C[C@H](O[C@@H]5O[C@H](CO)[C@@H](O)[C@H](O)[C@@H]5O)[C@H]5C(C)(C)[C@@H](O[C@@H]6OC[C@@H](O)[C@H](O)[C@@H]6O)CC[C@@]56C[C@@]46CC[C@]23C)O1,outcome,[1],inactive
same,max response,[2],2.98%
same,max response,[3],-6.06%
same,max response,[4],2.16%
same,outcome,[5],inactive
same,Potency,[6],inactive
same,Potency,[7],inactive
Cn1cc(CNCC2CCN(c3ncc(C(=O)NO)cn3)CC2)c2ccccc21,Potency,[1],0.332 µM (active)
same,Potency,[2],0.187 µM (active)
same,Potency,[3],0.662 µM (active)
same,Potency,[4],0.132 µM (active)
same,Potency,[5],0.526 µM (active)
same,Potency,[6],0.833 µM (active)
same,Potency,[7],0.59 µM (active)
O=C(C=CC#Cc1cccc(NS(=O)(=O)c2ccccc2)c1)NO,Potency,[1],13.2 µM (active)
same,Potency,[2],8.33 µM (active)
same,Potency,[3],11.8 µM (active)
same,Potency,[4],5.26 µM (active)
same,Potency,[5],10.5 µM (active)
same,Potency,[6],14.8 µM (active)
same,Potency,[7],18.7 µM (active)
CN[C@H]1[C@@H](O)[C@@H]2O[C@@H]3O[C@H](C)CC(=O)[C@]3(O)O[C@@H]2[C@@H](NC)[C@H]1O,max response,[1],4.26%
same,max response,[2],-3.13%
same,max response,[3],-0.114%
same,outcome,[4],inactive
same,max response,[5],4.68%
same,Potency,[6],inactive
same,Potency,[7],inactive
C=CC1=C(C(=O)O)N2C(=O)[C@@H](NC(=O)C(=NO)c3csc(N)n3)[C@H]2SC1,outcome,[1],inactive
same,max response,[2],0.682%
same,max response,[3],4.35%
same,max response,[4],4.36%
same,outcome,[5],inactive
same,Potency,[6],inactive
same,Potency,[7],inactive
CCNC(=O)Nc1ccc(-c2nc3c(c(N4CCOC[C@H]4C)n2)CCN(C2COC2)C3)cc1,Potency,[1],0.296 µM (active)
same,Potency,[2],0.743 µM (active)
same,Potency,[4],1.32 µM (active)
same,Potency,[5],5.9 µM (active)
C[C@@]12C(=O)OC(=O)[C@@]1(C)C1CCC2O1,Potency,[1],5.26 µM (active)
same,Potency,[2],8.33 µM (active)
same,Potency,[3],26.4 µM (active)
same,Potency,[4],7.43 µM (active)
same,Potency,[5],13.2 µM (active)
same,Potency,[7],6.62 µM (active)
N#Cc1ccc(COC[C@H]2O[C@@H](n3c(NCc4ccc(Cl)c(Cl)c4)nc4c(N)ncnc43)[C@@H](O)[C@@H]2O)cc1,max response,[1],-5.8%
same,Potency,[2],16.6 µM (active)
same,Potency,[3],11.8 µM (active)
same,Potency,[7],inactive
